# ELG1 genotoxic: qHTS screen for small molecules that induce genotoxicity in human embryonic kidney (HEK293T) cells expressing luciferase-tagged ELG1; AID 504466, 2011; HEK293T ELG1-luciferase reporter, luminescence, 16 h; Potency, µM (series often up to 46 µM), without a hit: at the top dose activity change, positive = activation, hits mostly activators; 1.3% of 330,000 active; further: % of control where 0% means no effect; nearly all actives have a fitted effect of over 60% in size
#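 ELG1-luciferase HEK293T cells, 2,000/well; compound pinned in; 16 hr, 37 °C, 5% CO2; ONE-Glo, 30 min RT; luminescence on CCD imager.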
# Rab9 promoter act: qHTS Assay for Rab9 Promoter Activators | 2.8% of 320,000 active | Huh7 Rab9 promoter-luciferase reporter, luminescence, 24 h | Potency, µM (doses to about 9.22 µM), for inactives: at the highest dose activation, negative = inhibition, usual class: activators; further: % of control where 0% means no effect; nearly all actives have a fitted effect of over 60% in size
#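 Stable Rab9-luc Huh7, 1500 cells/well, 2 h settle; cmpd in DMSO, 24 h, 37 °C/5% CO2; luciferase reagent 10 min RT; luminescence.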
# KinaseGlo FLuc: Counterscreen for Luciferase (Kinase-Glo TM) Inhibition; Kinase-Glo luciferase, ATP luminescence, 8 min; Potency, µM (doses to about 38.3 µM), without a hit: at the highest dose activity change, negative = inhibition, hits mostly inhibitors; 0.28% of 200,000 active; further: on the % scale 0 is the no-effect control and ±100 the full control effect; nearly all actives have a fitted effect of over 60% in size
#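 Kinase-Glo luciferase light output from ATP and luciferin was measured with 10 uM ATP, within the enzyme's linear range. Buffer: 50 mM imidazole pH 7.2, 50 mM KCl, 7 mM MgCl2, 0.01% Tween 20, 0.05% BSA; luminescence read after 8 min at ambient temperature.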
# SMN2 splice enh: qHTS Assay for Enhancers of SMN2 Splice Variant Expression. HEK293 SMN2-luciferase splicing reporter, luminescence, 30-36 h. Potency, µM (doses to about 46.1 µM), for inactives: at the top dose activity change, positive = activation, actives largely listed as activators. 2.8% of 210,000 active. AID 1458, 2008; further: % of control where 0% means no effect; nearly all actives have a fitted effect of over 55% in size
#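 HEK293 cells carry an SMN2 […]–luciferase reporter in which exon 7 inclusion puts luciferase in frame. Cells were plated 10-12 h before compound addition, then incubated 30-36 h at 37C. ONE-Glo luminescence was read; sodium butyrate at 4.5 mM final served as control.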
# FLuc counter: qHTS profiling assay for firefly luciferase inhibitor/activator using purifed enzyme and Km concentrations of substrates (counterscreen for miR-21 project); 6.9% of 360,000 active; Potency, µM (titrated, usually from 57.5 µM), inactives show at the top dose activity change, negative = inhibition, usual class: inhibitors; Luciferin 4-monooxygenase (Photinus pyralis), P08659; purified FLuc, Km substrates, luminescence inhibition; AID 588342, 2011;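 further: plate controls were vehicle for no effect and reference inhibitor for full effect; nearly all actives have a fitted effect of over 55% in size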
# Target sequence (P08659 whole entry, looked up): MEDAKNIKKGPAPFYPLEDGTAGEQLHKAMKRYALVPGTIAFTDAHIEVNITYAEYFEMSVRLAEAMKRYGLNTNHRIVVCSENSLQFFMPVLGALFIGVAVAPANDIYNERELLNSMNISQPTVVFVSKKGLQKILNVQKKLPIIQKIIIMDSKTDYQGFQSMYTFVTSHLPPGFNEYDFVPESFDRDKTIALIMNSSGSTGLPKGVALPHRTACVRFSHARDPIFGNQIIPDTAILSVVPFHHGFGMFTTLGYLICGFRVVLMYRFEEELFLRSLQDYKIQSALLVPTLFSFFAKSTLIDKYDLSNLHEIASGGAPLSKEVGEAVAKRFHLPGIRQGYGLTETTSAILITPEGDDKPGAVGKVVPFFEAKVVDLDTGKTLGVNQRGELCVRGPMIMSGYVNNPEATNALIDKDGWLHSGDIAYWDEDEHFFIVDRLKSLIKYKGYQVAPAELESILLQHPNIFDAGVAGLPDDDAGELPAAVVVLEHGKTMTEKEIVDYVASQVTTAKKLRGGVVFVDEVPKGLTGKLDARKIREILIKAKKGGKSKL
#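 Purified P. pyralis luciferase, 10 nM final, with Km-level 10 uM D-luciferin and 10 uM ATP in 50 mM Tris acetate pH 7.5, 10 mM Mg acetate, 0.01% Tween-20, 0.05% BSA; 6-point qHTS titration about 60 µM downward; luminescence read.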
# NPC1 prom act: qHTS Assay for NPC1 Promoter Activators. Huh7 NPC1 promoter luciferase reporter, 24 h. Potency, µM (titrated, usually from 9.22 µM), for inactives: at the highest dose activation, most hits filed as activators. 2.4% of 320,000 active. AID 485313, 2010; further: % of control where 0% means no effect; nearly all actives have a fitted effect of over 60% in size
#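 Huh7 reporter cells (NPC1 promoter driving luciferase) are dosed with compound for 24 h at 37 °C, 5% CO2; luciferase detection reagent is then added and luminescence measured after 10 min at ambient temperature.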
# The depositor's hits bear a star; ? = inconclusive; nt = no result shown; [ ] = remark or other dose. Rows were chosen to be rich in hits. Some 7.3% of all compounds tested hit in one or more screens of this group. The call rests on the fitted dose curve; in most records, active means well fitted curve in the direction sought with a large enough effect; inconclusive means small, poorly fitted or top-dose-only effect, or another doubt; inactive means no such curve, though single readings can be large; an effect the other way counts as inactive or inconclusive. Potency means the concentration at half of the fitted maximal effect.
SMILES,ELG1 genotoxic,Rab9 promoter act,KinaseGlo FLuc,SMN2 splice enh,FLuc counter,NPC1 prom act
CCC(C)c1ccc(-c2cc(C(=O)OCC(=O)Nc3cc(C)on3)c3ccccc3n2)cc1 (configuration not stated),1.84µM*,1.58µM*,0.0%,22.4µM*,2.69µM*,?
Fc1ccc(Nc2ccc(-c3ccc(F)cc3)nn2)cc1,11.5%,3.16µM*,-3.4%,nt,5.36µM*,?
N#Cc1c(NC(=O)C(F)(F)F)sc2c3c(=O)c4ccccc4c(=O)c=3oc3ccccc3c12,nt,nt,-1.9%[7.66 µM],3.1%[9.22 µM],nt,nt
CCCCC(=O)NC(=S)Nc1cc(C(=O)O)ccc1OC,0.8%,-8.1%,-1.5%,2.9%,4.4%,-2.1%
CC(=O)N1CCc2cc(S(=O)(=O)NC(CC(C)C)C(=O)Nc3ccc(C(C)C)cc3)ccc21 (configuration not stated),nt,nt,nt,12.3%,-9.9%,nt
Cc1ccc(N2C(=O)Nc3cc(Cl)c(Cl)cc3N2O)cc1Cl,0.9%,0.1%,0.4%,-18.9%,16.9µM*,-1.3%
O=C(NC1=NCCS1)c1ccc(C(F)(F)F)cc1,?,15.1%[1.84 µM],nt,nt,10.7µM*,2.82µM*
CCOc1ccc(NC(=O)CSc2oc(-c3ccco3)nc2S(=O)(=O)c2ccc(Cl)cc2)cc1,nt,nt,nt,16.0%,0.6%,nt
Cc1nn(-c2ccccc2)c2c1N(CCCC(=O)NC(C)c1ccccc1)C(=O)CS2 (configuration not stated),nt,nt,nt,nt,-3.0%,nt
O=C(Nc1ccccc1)Nc1ccc2c(c1)CCC2,?,3.55µM*,nt,nt,2.69µM*,2.51µM*
O=C(N/N=C/c1ccc(N2CCOCC2)cc1)c1ccc(O)cc1,1.1%,15.2%,nt,nt,23.9µM*,11.6%
COc1ccc(C2=Nc3ccccc3OC2)cc1,0.517µM*,1.58µM*,-10.9%,?,0.849µM*,1.58µM*
Oc1cc(O)c2c(c1)O[C@H](c1ccc(O)c(O)c1)[C@@H](O)[C@@H]2c1c(O)cc(O)c2c1O[C@@H](c1ccc(O)c(O)c1)[C@H](O)C2,nt,nt,-5.2%[7.66 µM],-4.1%[9.22 µM],nt,nt
CCCCOc1ccc(C(=O)Nc2ccc(OCC(=O)N3CCOCC3)cc2)cc1,8.7%,22.2%,nt,nt,1.07µM*,?
O=C(CNC(=O)C1CCCCC1)Nc1cc(Cl)cc(Cl)c1,-3.9%,-8.8%,1.3%,21.9%,2.3%,1.4%
c1ccc2sc(SCN(C3CCCCC3)C3CCCCC3)nc2c1,nt,nt,-0.7%[7.66 µM],-6.5%[9.22 µM],nt,nt
CCOC(=O)c1[nH]c2ccc(C)cc2c1NC(=O)CN1CCCCC1,-7.6%,1.2%,-0.3%,4.9%,0.7%,1.4%
COC(=O)c1cc2oc3ccccc3c2n1Cc1nc(-c2cccc(C)c2)oc1C,nt,nt,nt,-0.2%,-9.3%,nt
Cc1ccc(-c2cc(C(=O)N3CCN(c4ccccc4O)CC3)c3ccccc3n2)o1,-0.4%,2.24µM*,nt,nt,0.757µM*,?
Nc1cccc(/C=C/c2ccncc2)c1,11.8%,24.8%,nt,nt,16.9µM*,?
CN(C)c1cccc(C(=O)Nc2nc3ccccc3[nH]2)c1,?,0.316µM*,nt,nt,0.601µM*,0.447µM*
C/C(N)=C(/C#N)C(=O)CSc1ccc2c(c1)OCCO2,?,2.82µM*,-10.1%,12.6µM*,12µM*,3.16µM*
O=C(CNC(=O)c1ccc2c(c1)OCCO2)N/N=C/c1ccc(Cl)cc1,-0.8%,-1.8%,-0.7%,-0.9%,?,-1.5%
O=C(Nc1ccc(OCc2cc(=O)n3c4c(sc3n2)CCCC4)cc1)c1ccc(F)cc1,nt,nt,nt,1.8%,1.2%,nt
NC(=O)c1cc([N+](=O)[O-])ccc1NCc1cccc([N+](=O)[O-])c1,7.0%,-1.9%,nt,nt,-0.1%,-2.2%
SMILES,ELG1 genotoxic,Rab9 promoter act,KinaseGlo FLuc,SMN2 splice enh,FLuc counter,NPC1 prom act
COc1ccc2nc(SCC(=O)c3c(C)[nH]c4ccccc34)nc(C)c2c1,nt,nt,nt,-6.9%,-6.3%,nt
C=CCNc1ncnc2c1cnn2-c1cccc(C)c1,2.91µM*,1.41µM*,2.0%,11.2µM*,4.78µM*,2.51µM*
COc1cc(NC(=O)c2ccnc(N)c2)cc(C(=O)Nc2cccc(C(F)(F)F)c2)c1,0.5%,-2.7%,nt,nt,19µM*,-8.0%
Cc1ccc(OCC(=O)Nc2c(Cl)ccc3nsnc23)cc1C,nt,nt,nt,7.4%,1.9%,nt
CCCCC(=O)Nc1ccc(NC(=O)c2ccc3c(c2)OCO3)cc1OC,12.5%,-0.2%,-4.3%,29.0%,10.7µM*,15.1%
CCOC(=O)c1ccc(NC(=O)c2cc3c(n(-c4ccc(C)cc4)c2=O)CC(C)(C)CC3=O)cc1,nt,nt,nt,3.2%,-5.3%,nt
CN(C)/C=C/C(=O)c1cnc(-c2ccccn2)s1,25.3%,1.58µM*,-5.3%,11.2µM*,?,3.16µM*
Cc1nn(-c2ccccc2)c2sc(C(=O)N3CCOCC3)cc12,?,3.55µM*,0.6%,11.2µM*,10.7µM*,?
Cc1ccc(OCC(=O)NC(=S)Nc2ccc(S(=O)(=O)Nc3cc(C)on3)cc2)c(Br)c1,3.9%,-4.7%,nt,nt,1.51µM*,0.1%
Cc1ccc(S(=O)(=O)c2cn(CC(=O)Nc3ccc(F)cc3)c3cc4c(cc3c2=O)OCO4)cc1,nt,nt,nt,-14.2%,-0.6%,nt
Cc1cccnc1NC(=O)Nc1ccc(Cl)cc1,?,3.98µM*,nt,nt,4.26µM*,-8.3%
Cc1ccc(C(=O)N/C(N)=N/c2nc3ccccc3o2)cc1,?,?,16.2%,-27.0%,-15.2%,?
S=c1[nH]cnc2sc(-c3ccccc3)cc12,0.3%,?,-2.7%,nt,10.7µM*,17.4%
Cc1cccc(C)c1OCc1cc(C(=O)N2CC3C[C@@H]4CC2C[C@H](C3)C4)no1,1.7%,1.58µM*,nt,nt,?,2µM*
Cc1ccc(-c2csc(NC(=O)CN3CCOCC3)n2)cc1,-8.3%,-1.1%,nt,nt,-15.4%,-7.1%
Cc1cccc(-n2ncc3c(NCCCO)ncnc32)c1,3.66µM*,1.12µM*,-1.7%,11.2µM*,6.75µM*,2.51µM*
CCc1ccc(-c2cn3c(n2)SCC3)cc1,?,1.41µM*,-7.2%,nt,2.39µM*,1.58µM*
Cc1cccc(-n2c(-c3ccccc3)cn3c4c(=O)[nH]c(=O)n(C)c4nc23)c1,nt,nt,nt,?,3.7%,nt
CC(C)=C1C2C=CC1C1C(=O)N(c3ccc4c(c3)OCO4)C(=O)C21 (configuration not stated),-1.1%,10.4%,-1.6%,-4.8%,-16.5%,-3.0%
COc1ccc(-c2c(C#N)c(SCC(=O)Nc3ccccc3C)nc(C)c2C(=O)Nc2ccccc2)cc1OC,nt,nt,nt,-2.2%,-7.5%,nt
CS(=O)(=O)c1ccc2nc(NC(=O)c3cccc(NS(=O)(=O)c4ccc(F)c(F)c4)c3)sc2c1,-2.2%,1.4%,-2.0%,-0.5%,23.9µM*,12.5%
Cn1c(NC(=O)CCC2CCCCC2)cc(=O)n(C)c1=O,3.26µM*,1.41µM*,2.0%,11.2µM*,5.36µM*,3.98µM*
CCOC(=O)c1c(C)oc2nc(C)nc(NCCCN3CCN(c4cccc(C)c4)C(C)C3)c12 (configuration not stated),nt,nt,nt,nt,-8.7%,nt
CCCCOC(=O)c1ccc(OC(=O)c2cccnc2)cc1,9.0%,-1.4%,-0.3%,4.5%,?,1.3%

# Compound activity (PubChem BioAssay)
